Data published in PubChem BioAssay (NCI).
The panel holds about 83,000 compounds, 20% with a hit somewhere; the sample as a whole holds those more often.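 Single-dose data. Exposure time 48 hours. Values below 10 considered active.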 A number with no mark means an inactive call. Calls of active or inactive are those of the source.

Legend:
Assay in all cases: NCI-60 one-dose screen, 48 h (100 = growth as untreated, 0 = no growth, -100 = all killed)
Conditions in all cases: 10 µM unless noted
[1] = test system: HCT-15 colon
[2] = test system: HT29 colon
[3] = test system: SNB-75 CNS
[4] = test system: SNB-19 CNS
[5] = test system: U251 CNS
[6] = test system: PC-3 prostate
[7] = test system: SK-MEL-5 melanoma
[8] = test system: UACC-62 melanoma
[9] = test system: LOX IMVI melanoma
[10] = test system: SK-MEL-28 melanoma
[11] = test system: SK-MEL-2 melanoma
[12] = test system: SN12C renal
[13] = test system: UO-31 renal
[14] = test system: TK-10 renal
[15] = test system: ACHN renal
[16] = test system: CAKI-1 renal
[17] = test system: CCRF-CEM leukemia
[18] = test system: MOLT-4 leukemia
[19] = test system: A498 renal

Row | Structure (SMILES) | growth [1] | growth [2] [%] | growth [3] | growth [4] [%] | growth [5] | growth [6] [%] | growth [7] | growth [8] | growth [9] | growth [10] [%] | growth [11] [%] | growth [12] | growth [13] | growth [14] [%] | growth [15] | growth [16] | growth [17] | growth [18] | growth [19] [%]
1 | O=C(Nc1ccc(Cl)cc1)c1cc(-c2ccc(F)cc2)c2sc(=O)[nH]c2n1 | 13.1% | 16.9 | -5.08% (active) | 19.3 | 9.42% (active) | 10.3 | -86.1% (active) | 26.9% | 8.5% (active) | 25.4 | 14.3 | 11.9% | 4.68% (active) | 20.8 | 2.34% (active) | -12.7% (active) | 16.8% | 13.9% | –
2 | COc1ccc(/C=C/C(=O)c2ccc(B(O)O)cc2)cc1O | 31.2% | 64.6 | 72.6% | 89.2 | 80.7% | 74.1 | 93% | 76.9% | 57.7% | 90.3 | 92.2 | 86.7% | 60.8% | 104 | 93.9% | – | 82.6% | 82.3% | 61.8
3 | Clc1ccc2c(c1)NC1(CCSc3ccccc31)n1nccc1-2 (stereo not drawn) | 98.5% | 90.9 | 95.5% | 102 | 88.6% | 81 | 99.4% | 94.7% | 92.3% | 98.4 | 98.7 | 104% | 83.5% | 96.7 | 100% | 96.3% | 95.7% | 90.9% | –
4 | COc1cc(/C=C2\CCCC3=C2N=C2SC(C)=NN2C3c2cc(OC)c(OC)c(OC)c2)cc(OC)c1OC (stereo not drawn) | -20.6% (active) | 13.9 | -7.84% (active) | 32.3 | 20.9% | 57.7 | 45.2% | -31.2% (active) | -67.6% (active) | 26.3 | 77.5 | -5.64% (active) | 8.14% (active) | 75.9 | -7.34% (active) | -38.1% (active) | -10% (active) | -7.59% (active) | –
5 | Cc1ccc(S(=O)(=O)NCCCNc2nccc(-c3c(-c4ccccc4)nc4sccn34)n2)cc1 | 47% | 18.5 | 48.4% | 75.4 | 63.1% | 30.9 | 45% | 36.5% | 32.6% | 78.5 | 82.9 | 48.1% | 33.9% | 85.8 | 37.7% | 47.3% | 18.5% | 43.5% | –
6 | N#Cc1ccc(NC(=O)c2ccc3cccnc3c2O)cc1 | 31.4% | 30.7 | 43.8% | 23.6 | 14.6% | 45.9 | 14.4% | 9.43% (active) | 21.9% | 34.5 | 41.3 | 33.7% | 18.4% | 34 | 14.7% | -12.5% (active) | 23.8% | 12.7% | –
